The supplement of paper PMC8728848
The full list was thinned out, with the strongest signals kept by preference.

Tests used:
Assay in all cases: glycan array binding signal (z-score within array); higher = stronger binding
Settings in all cases: glycan notation: IUPAC condensed, linker removed
[1] = molecular target: Fuc(a1-2)Gal(b1-4)GlcNAc(b1-3)[Fuc(a1-3)[Gal(b1-4)]GlcNAc(b1-6)]Gal(b1-4)Glc
How it was run: (§1)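 Glycan array data were curated from 3228 arrays in the Consortium for Functional Glycomics database and kept only where the protein sequence was available. Glycan names were converted to IUPAC-condensed notation, and columns mapping to the same glycan were averaged. The binding signal is a within-array Z-score, averaged across arrays of the same protein sequence at different concentrations or buffers and across linkers. Negative Z-scores can be read as non-binding.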

[2] = molecular target: Fuc(a1-2)[Gal(a1-3)]Gal(b1-3)GlcNAc(b1-3)GalNAc
How it was run: as §1

[3] = molecular target: Fuc(a1-2)[GalNAc(a1-3)]Gal(b1-3)GalNAc(b1-3)Gal(a1-4)Gal(b1-4)Glc
How it was run: as §1

[4] = molecular target: Fuc(a1-2)[GalNAc(a1-3)]Gal(b1-3)GlcNAc(b1-6)GalNAc
How it was run: as §1

[5] = molecular target: Fuc(a1-2)[GalNAc(a1-3)]Gal(b1-4)GlcNAc(b1-2)Man(a1-3)[Fuc(a1-2)[GalNAc(a1-3)]Gal(b1-4)GlcNAc(b1-2)Man(a1-6)]Man(b1-4)GlcNAc(b1-4)GlcNAc
How it was run: as §1

[6] = molecular target: Fuc(a1-2)[GalNAc(a1-3)]Gal(b1-4)GlcNAc(b1-2)Man(a1-3)[Fuc(a1-2)[GalNAc(a1-3)]Gal(b1-4)GlcNAc(b1-2)Man(a1-6)]Man(b1-4)GlcNAc(b1-4)[Fuc(a1-6)]GlcNAc
How it was run: as §1

[7] = molecular target: Fuc(a1-3)[Gal(b1-4)]GlcNAc(b1-2)Man(a1-3)[Fuc(a1-3)[Gal(b1-4)]GlcNAc(b1-2)Man(a1-6)]Man(b1-4)GlcNAc(b1-4)GlcNAc
How it was run: as §1

Fuc(a1-4)GlcNAc = molecular target: Fuc(a1-4)GlcNAc
How it was run: as §1

Gal(a1-2)Gal = molecular target: Gal(a1-2)Gal
How it was run: as §1

Gal(a1-3)Gal = molecular target: Gal(a1-3)Gal
How it was run: as §1

[8] = molecular target: Gal(a1-3)Gal(b1-3)GlcNAc(b1-6)GalNAc
How it was run: as §1

[9] = molecular target: Gal(a1-3)Gal(b1-4)GlcNAc(b1-2)Man(a1-3)[Gal(a1-3)Gal(b1-4)GlcNAc(b1-2)Man(a1-6)]Man(b1-4)GlcNAc(b1-4)GlcNAc
How it was run: as §1

[10] = molecular target: Gal(a1-3)Gal(b1-4)[Fuc(a1-3)]GlcNAc
How it was run: as §1

[11] = molecular target: Gal(a1-3)Gal(b1-4)[Fuc(a1-3)]GlcNAc(b1-2)Man(a1-3)[Gal(a1-3)Gal(b1-4)[Fuc(a1-3)]GlcNAc(b1-2)Man(a1-6)]Man(b1-4)GlcNAc(b1-4)GlcNAc
How it was run: as §1

Gal(a1-3)GalNAc = molecular target: Gal(a1-3)GalNAc
How it was run: as §1

[12] = molecular target: Gal(a1-3)[Gal(a1-4)]Gal(b1-4)GlcNAc
How it was run: as §1

[13] = molecular target: Gal(a1-4)Gal(b1-3)GlcNAc(b1-2)Man(a1-3)[Gal(a1-4)Gal(b1-3)GlcNAc(b1-2)Man(a1-6)]Man(b1-4)GlcNAc(b1-4)GlcNAc
How it was run: as §1

Gal(b1-3)Gal = molecular target: Gal(b1-3)Gal
How it was run: as §1

[14] = molecular target: Gal(b1-3)GalNAc(a1-3)[Fuc(a1-2)]Gal(b1-4)GlcNAc
How it was run: as §1

[15] = molecular target: Gal(b1-3)GlcNAc(b1-2)[Gal(b1-3)GlcNAc(b1-6)]Man(a1-6)[Gal(b1-3)GlcNAc(b1-2)Man(a1-3)]Man(b1-4)GlcNAc(b1-4)GlcNAc
How it was run: as §1

[16] = molecular target: Gal(b1-3)GlcNAc(b1-3)Gal(b1-4)GlcNAc(b1-2)Man(a1-3)[Gal(b1-3)GlcNAc(b1-3)Gal(b1-4)GlcNAc(b1-2)Man(a1-6)]Man(b1-4)GlcNAc(b1-4)GlcNAc
How it was run: as §1

[17] = molecular target: Gal(b1-3)[Fuc(a1-4)]GlcNAc(b1-6)GalNAc
How it was run: as §1

[18] = molecular target: Gal(b1-4)GlcNAc(b1-2)Man(a1-3)[Gal(b1-4)GlcNAc(b1-2)Man(a1-6)]Man(b1-4)GlcNAc(b1-4)GlcNAc
How it was run: as §1

[19] = molecular target: Gal(b1-4)GlcNAc(b1-2)Man(a1-3)[Gal(b1-4)GlcNAc(b1-2)Man(a1-6)][Gal(b1-4)GlcNAc(b1-4)]Man(b1-4)GlcNAc(b1-4)[Fuc(a1-6)]GlcNAc
How it was run: as §1

[20] = molecular target: Gal(b1-4)GlcNAc(b1-2)[Gal(b1-4)GlcNAc(b1-6)]Man(a1-6)[Gal(b1-4)GlcNAc(b1-2)Man(a1-3)]Man(b1-4)GlcNAc(b1-4)[Fuc(a1-6)]GlcNAc
How it was run: as §1

[21] = molecular target: Gal(b1-4)GlcNAc(b1-3)Gal(b1-3)GlcNAc
How it was run: as §1

[22] = molecular target: Gal(b1-4)GlcNAc(b1-3)Gal(b1-4)GlcNAc(b1-2)Man(a1-3)[Gal(b1-4)GlcNAc(b1-3)Gal(b1-4)GlcNAc(b1-2)Man(a1-6)]Man(b1-4)GlcNAc(b1-4)GlcNAc
How it was run: as §1

[23] = molecular target: Gal(b1-4)GlcNAc(b1-3)Gal(b1-4)GlcNAc(b1-3)Gal(b1-4)GlcNAc
How it was run: as §1

[24] = molecular target: Gal(b1-4)GlcNAc(b1-3)Gal(b1-4)GlcNAc(b1-3)Gal(b1-4)GlcNAc(b1-2)Man(a1-3)[Gal(b1-4)GlcNAc(b1-3)Gal(b1-4)GlcNAc(b1-3)Gal(b1-4)GlcNAc(b1-2)Man(a1-6)]Man(b1-4)GlcNAc(b1-4)GlcNAc
How it was run: as §1

[25] = molecular target: Gal(b1-4)GlcNAc(b1-3)Gal(b1-4)GlcNAc(b1-3)Gal(b1-4)GlcNAc(b1-2)[Gal(b1-4)GlcNAc(b1-3)Gal(b1-4)GlcNAc(b1-3)Gal(b1-4)GlcNAc(b1-6)]Man(a1-6)[Gal(b1-4)GlcNAc(b1-3)Gal(b1-4)GlcNAc(b1-3)Gal(b1-4)GlcNAc(b1-2)Man(a1-3)]Man(b1-4)GlcNAc(b1-4)[Fuc(a1-6)]GlcNAc
How it was run: as §1

B1: SP16664B-bot-474-25-474 (Bacteroides ovatus) (protein)
chain: CEEDIEIGNKIDESSYLASTQLSGLLLDENTNKNSSVIELRNNEYSTNVVFRLSKLPQKGVDVQIAVEESYAAIYNTIHETDFEVFPAANVKIANNGTFVLAPDDKVTPSVKVTLTAFDGMEEDKTYIVPLTVTSSTEGVTFTETSKHMVLLVQDYRNKPNTNKGEDAVQTVLYFEVNDTNPLNALEFLTESGKYFFDHIVLFAANINWDPEKQRVYLANNENVQFLLDNNDKYLQPLRKAGMKIIISILGNHDEAGVAQLSDMGAREFARELAAYCRAYNLDGVAFDDEYSNSPDLSNPWLASPSAYAGSRLMYECKAVMPEKIVSLYNLGNMYSSSLQVIDGIEPGQYCDYAVADYGGAAGPGTGMTLKQCAGMSIELRRGSGNSSESTARSRKEAGYGYYMFFALDPSLYGSQVYRCQSVCKGLYDETLVYPSYYYKKNSTEREAIN
Which results are given for B1?
glycan array binding signal (z-score) [1]: -0.136; glycan array binding signal (z-score) [2]: -0.535; glycan array binding signal (z-score) [3]: -0.296; glycan array binding signal (z-score) [4]: -0.622; glycan array binding signal (z-score) [5]: 0.635; glycan array binding signal (z-score) [6]: 1.16; glycan array binding signal (z-score) [7]: 2.22; glycan array binding signal (z-score) (Fuc(a1-4)GlcNAc): 2.34; glycan array binding signal (z-score) (Gal(a1-2)Gal): 0.194; glycan array binding signal (z-score) (Gal(a1-3)Gal): -0.094; glycan array binding signal (z-score) [8]: 0.049; glycan array binding signal (z-score) [9]: 2.23; glycan array binding signal (z-score) [10]: -0.366; glycan array binding signal (z-score) [11]: 1.65; glycan array binding signal (z-score) (Gal(a1-3)GalNAc): -0.504; glycan array binding signal (z-score) [12]: -0.405; glycan array binding signal (z-score) [13]: 1.04; glycan array binding signal (z-score) (Gal(b1-3)Gal): -0.262; glycan array binding signal (z-score) [14]: -0.291; glycan array binding signal (z-score) [15]: 0.525; glycan array binding signal (z-score) [16]: -0.246; glycan array binding signal (z-score) [17]: 0.134; glycan array binding signal (z-score) [18]: -0.21; glycan array binding signal (z-score) [19]: -0.39; glycan array binding signal (z-score) [20]: -0.218; glycan array binding signal (z-score) [21]: -0.433; glycan array binding signal (z-score) [22]: 1.81; glycan array binding signal (z-score) [23]: -0.33; glycan array binding signal (z-score) [24]: 1.88; glycan array binding signal (z-score) [25]: 2.21
